Laboratory results taken from PubChem BioAssay (Tox21).
Results filed as inconclusive are left out. Activity calls are given as the source filed them. Unless noted, calls come from the whole dose curve.

Target: Thyrotropin receptor (Homo sapiens) (UniProt P16473)
Experiment: qHTS assay to identify small molecule antagonists of the thyroid stimulating hormone receptor (TSHR) signaling pathway (AID 1259385); note: nearly all actives have a fitted effect of over 20% in size
Settings: TSHR-HEK293 cAMP HTRF, TSH-stimulated antagonist mode; series mostly up to 92.4 µM; activity change, negative = inhibition: at the top concentration
How it was run: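 TSHR-HEK293 cells (800/well) plated 18 h, then compounds with Ro20-1724 and TSH at 1.5 ng/mL final, 30 min at room temperature. cAMP quantified by HTRF (cAMP-d2/anti-cAMP-cryptate, 1 h); 15 concentrations in triplicate.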
% is set by controls: 0 for no effect and ±100 for the full control effect.

Chain of Thyrotropin receptor (Homo sapiens) (P16473 whole entry, looked up): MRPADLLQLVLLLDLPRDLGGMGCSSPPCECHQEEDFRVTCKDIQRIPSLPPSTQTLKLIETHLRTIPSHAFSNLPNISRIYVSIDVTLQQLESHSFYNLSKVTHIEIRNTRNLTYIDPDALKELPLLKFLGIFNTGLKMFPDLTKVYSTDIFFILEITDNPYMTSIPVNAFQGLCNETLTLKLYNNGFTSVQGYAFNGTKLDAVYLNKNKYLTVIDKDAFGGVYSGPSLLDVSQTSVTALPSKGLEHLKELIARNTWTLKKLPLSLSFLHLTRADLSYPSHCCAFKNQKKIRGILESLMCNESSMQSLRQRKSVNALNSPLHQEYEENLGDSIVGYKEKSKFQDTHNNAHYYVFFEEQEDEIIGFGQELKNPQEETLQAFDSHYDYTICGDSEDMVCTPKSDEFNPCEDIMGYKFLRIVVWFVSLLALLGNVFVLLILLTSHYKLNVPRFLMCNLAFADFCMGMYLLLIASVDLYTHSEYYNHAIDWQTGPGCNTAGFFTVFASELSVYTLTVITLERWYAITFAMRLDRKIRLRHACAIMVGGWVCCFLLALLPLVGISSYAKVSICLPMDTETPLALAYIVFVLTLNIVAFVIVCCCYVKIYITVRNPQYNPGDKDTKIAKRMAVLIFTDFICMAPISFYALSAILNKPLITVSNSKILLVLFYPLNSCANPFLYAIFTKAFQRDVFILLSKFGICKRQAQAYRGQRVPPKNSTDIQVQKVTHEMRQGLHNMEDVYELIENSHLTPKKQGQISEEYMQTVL

| Structure (SMILES) | activity change, negative = inhibition | Potency |
| --- | --- | --- |
| CC(CCc1ccc2c(c1)OCO2)NN (stereo not given) | 0.48% [at 42.5 µM] (inactive) |  |
| CC(C)c1nnc2ccc(-c3ocnc3-c3cc(F)ccc3F)cn12 | -1.39% (inactive) |  |
| CN1CCCN=C1/C=C/c1cccs1 | -2.32% [at 42.5 µM] (inactive) |  |
| CC1(C)C(=O)N(Br)C(=O)N1Cl | -0.154% (inactive) |  |
| O=C(O)c1cccc(O)c1 | -0.0273% (inactive) |  |
| NC(=O)Nc1ccc(Cl)cc1 | 1.88% (inactive) |  |
| O=C(O)c1ccc(CO)o1 | -4.56% (inactive) |  |
| CCCCCCOC(=O)C(C)C | 1.54% (inactive) |  |
| CCCCCCCCCCCC[N+](C)(C)CCCS(=O)(=O)[O-] | -7.12% (inactive) |  |
| CCCOCCOCCO | -0.852% (inactive) |  |
| Cc1cc(O)c2c(O)c3c(O)cccc3cc2c1 | -0.807% [at 42.5 µM] (inactive) |  |
| Cn1c(=O)c2c(ncn2CC(=O)O)n(C)c1=O | -1.94% [at 42.5 µM] (inactive) |  |
| CC#N | 1.86% (inactive) |  |
| CO[C@H]1O[C@H](CO)[C@@H](O)[C@H](O)[C@H]1O | 2.87% (inactive) |  |
| Cc1oncc1C(=O)Nc1ccc(C(F)(F)F)cc1 |  | inactive |
| CC1CN(c2cc3c(cc2F)c(=O)c(C(=O)O)cn3-c2ccc(F)cc2F)CCN1 (stereo not given) | -6.71% [at 8.39 µM] (inactive) |  |
| COC(OC)(C(=O)c1ccccc1)c1ccccc1 | -0.725% (inactive) |  |
| O=c1[nH]c2ccc(S(=O)CCN3CCC(Cc4ccc(F)cc4)CC3)cc2o1 (stereo not given) | -3.22% (inactive) |  |
| Cc1nc2ccccc2s1 | -0.15% (inactive) |  |
| CCOCCn1c(C2CCN(CCc3ccc(C(C)(C)C(=O)O)cc3)CC2)nc2ccccc21 | 3.44% [at 42.5 µM] (inactive) |  |
| CC(=O)Nc1ccc(N)cc1 | -1% (inactive) |  |
| CN1CCN(c2c(F)cc3c(=O)c(C(=O)O)cn4c3c2OCN4C)CC1 | -3.1% [at 19 µM] (inactive) |  |
| O=S(=O)(c1ccccc1)c1ccc(Cl)cc1 | -3.68% (inactive) |  |
| C[Si](NC1CCCCC1)(NC1CCCCC1)NC1CCCCC1 | -0.521% (inactive) |  |
| CC(C)(C)C(=O)C(Oc1ccc(Cl)cc1)n1ccnc1 (stereo not given) | 4.47% [at 42.5 µM] (inactive) |  |
| CN(C)C(=O)Nc1ccc(Oc2ccc(Cl)cc2)cc1 | -5.4% (inactive) |  |
| Nc1nc(Cl)nc2c1ncn2[C@@H]1O[C@H](CO)[C@@H](O)[C@@H]1F | -3.49% [at 42.5 µM] (inactive) |  |
| CCOc1cc(N)c(Cl)cc1C(=O)NCC1CN(Cc2ccc(F)cc2)CCO1 (stereo not given) | -2.57% [at 42.5 µM] (inactive) |  |
| Cc1cc(OI)c(C(C)C)cc1-c1cc(C(C)C)c(OI)cc1C | 4.73% [at 42.5 µM] (inactive) |  |

Test system: not listed separately
Experiment: qHTS assay to identify small molecule agonists of the estrogen receptor alpha (ER-alpha) signaling pathway in the presence of an antagonist - cell viability counter screen (AID 1259386; active = well fitted cell-killing curve with a large enough effect in the repeat runs;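 note: cells exposed to compounds for 22 h at 37 °C before the viability read; nearly all actives have a fitted effect of over 30% in size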; note: potency is the fitted concentration of half-maximal effect)
Settings: VM7Luc4E2 viability, CellTiter-Fluor fluorescence, 22 h; series mostly up to 92.4 µM; activity change, negative = cytotoxicity: at the top concentration
How it was run: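 Fluorescent CellTiter-Fluor viability signal from VM7Luc4E2 cells, with the reagent added during the final hour of a 22hr compound exposure at 37C in the presence of 10.0nM ICI-182,780.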

| Structure (SMILES) | activity change, negative = cytotoxicity | Potency |
| --- | --- | --- |
| CC(CCc1ccc2c(c1)OCO2)NN (stereo not given) | 2.08% [at 42.5 µM] (inactive) |  |
| CC(C)c1nnc2ccc(-c3ocnc3-c3cc(F)ccc3F)cn12 | 4.15% (inactive) |  |
| Cc1cc(S(=O)(=O)O)ccc1N=Nc1c(O)ccc2ccccc12 |  | 27.3 µM (active) |
| OC/C(Br)=C(\Br)CO | 4.16% (inactive) |  |
| CN1CCCN=C1/C=C/c1cccs1 | -3.02% [at 42.5 µM] (inactive) |  |
| CC1(C)C(=O)N(Br)C(=O)N1Cl | -0.767% (inactive) |  |
| CCC(C(=O)OCCOCCN(CC)CC)c1ccccc1 (stereo not given) | -2.92% [at 42.5 µM] (inactive) |  |
| O=C(O)c1cccc(O)c1 | 0.802% (inactive) |  |
| NC(=O)Nc1ccc(Cl)cc1 | -1.48% (inactive) |  |
| O=C(O)c1ccc(CO)o1 | 3.62% (inactive) |  |
| CCCCCCOC(=O)C(C)C | -3.31% (inactive) |  |
| CCCCCCCCCCCC[N+](C)(C)CCCS(=O)(=O)[O-] | 4.06% (inactive) |  |
| CCCOCCOCCO | 3.11% (inactive) |  |
| Cc1cc(O)c2c(O)c3c(O)cccc3cc2c1 | -6.92% [at 42.5 µM] (inactive) |  |
| Cn1c(=O)c2c(ncn2CC(=O)O)n(C)c1=O | 6.5% [at 42.5 µM] (inactive) |  |
| CC#N | 1.31% (inactive) |  |
| CO[C@H]1O[C@H](CO)[C@@H](O)[C@H](O)[C@H]1O | 2.97% (inactive) |  |
| CCOC(=O)C(C)Oc1ccc(Oc2nc3ccc(Cl)cc3o2)cc1 (stereo not given) | 2.81% (inactive) |  |
| Cc1oncc1C(=O)Nc1ccc(C(F)(F)F)cc1 |  | inactive |
| CC1CN(c2cc3c(cc2F)c(=O)c(C(=O)O)cn3-c2ccc(F)cc2F)CCN1 (stereo not given) | -5.19% [at 8.39 µM] (inactive) |  |
| COC(OC)(C(=O)c1ccccc1)c1ccccc1 | 1.1% (inactive) |  |
